Measured values: PubChem BioAssay AID1441 (NMMLSC, 2008)
The whole screen tested about 220,000 compounds, of which about 830 (0.38%) were called active. The sample as a whole holds a higher share of actives than the screen did. Values without a mark were called inactive. The rule behind the calls is not given here.

These compounds were tested against Regulator of G-protein signaling 16 (Homo sapiens) + Guanine nucleotide-binding protein G(o) subunit alpha (Homo sapiens) (UniProt O15492+P09471) (assay: modulators of RGS16 binding to Galphao, primary screen, biochemical, human proteins, multiplexed bead flow cytometry (AID 1441;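 note: Galphao activated by GDP with aluminum fluoride before binding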)). Conditions: bead-based flow cytometry RGS16-Galphao binding, fluorescence; at 10 µM; actives lie on both sides.
Chain of Regulator of G-protein signaling 16 (Homo sapiens) + Guanine nucleotide-binding protein G(o) subunit alpha (Homo sapiens) (O15492 whole entry, looked up): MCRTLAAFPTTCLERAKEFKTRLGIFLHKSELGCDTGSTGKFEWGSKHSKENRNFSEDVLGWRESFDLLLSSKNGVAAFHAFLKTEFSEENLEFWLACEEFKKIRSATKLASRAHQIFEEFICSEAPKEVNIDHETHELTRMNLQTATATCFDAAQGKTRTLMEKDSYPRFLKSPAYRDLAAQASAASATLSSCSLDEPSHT
Chain of Regulator of G-protein signaling 16 (Homo sapiens) + Guanine nucleotide-binding protein G(o) subunit alpha (Homo sapiens) (P09471 whole entry, looked up): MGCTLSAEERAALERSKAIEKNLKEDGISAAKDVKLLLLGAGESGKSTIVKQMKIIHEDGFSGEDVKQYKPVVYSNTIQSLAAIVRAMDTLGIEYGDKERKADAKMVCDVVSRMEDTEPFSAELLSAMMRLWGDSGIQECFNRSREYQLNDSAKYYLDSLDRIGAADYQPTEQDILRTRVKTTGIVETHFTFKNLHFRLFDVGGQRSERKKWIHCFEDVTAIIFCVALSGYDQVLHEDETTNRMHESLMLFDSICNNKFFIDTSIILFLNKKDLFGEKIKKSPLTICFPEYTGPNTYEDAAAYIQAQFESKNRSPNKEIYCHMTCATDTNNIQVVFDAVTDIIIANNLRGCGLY
COc1ccccc1N(C)S(=O)(=O)c1ccc(C(=O)NC2CCCCCC2)cc1 gave a binding response (% of control) of 102%.
Work on COc1ccc(C(=O)C[n+]2ccc(N)c(C)c2C)cc1 yielded a binding response (% of control) of 99.8%.
COc1cc2[nH]c(=S)n(Cc3ccc(F)cc3)c(=O)c2cc1OC was tested, and the binding response (% of control) was 76.9%.
With Cc1cc(C)n(CC(O)CN(c2ccccc2)S(=O)(=O)c2ccc3ccccc3c2)n1 (stereo unspecified) the binding response (% of control) was -6.51% (active).
For CCc1ccc(NC(=O)CSc2nc3ccccc3c(=O)n2CCN2CCOCC2)cc1, the binding response (% of control) was 97.8%.
With Nc1ccccc1C(=O)NC1CCCCNC1=O (stereo unspecified) the binding response (% of control) was 95.3%.
Work on Cc1ccc(OC(=O)c2c(C)nn(-c3ccccc3)c2C)cc1 yielded a binding response (% of control) of 96.3%.
Work on CCOC(=O)CSc1nc(C)c(Oc2ccc(Cl)cc2Cl)c(=O)[nH]1 yielded a binding response (% of control) of 101%.
O=C(O)C#Cc1cccc2ccccc12 was tested, and the binding response (% of control) was 103%.
With O=C(NCc1ccc(F)cc1)C1CCC(CNc2c(N3CCOCC3)c(=O)c2=O)CC1 (stereo unspecified) the binding response (% of control) was 3.97% (active).
With Cc1ccc(C)c(OCC(=O)N2CCN(C(=O)c3ccco3)CC2)c1 the binding response (% of control) was 24.4% (active).
Compound O=C(O)c1ccccc1C(=O)Nc1ccccc1[N+](=O)[O-] has a binding response (% of control) of 96.6%.
COc1ccc(CCNC(=O)c2ccc(CS(=O)(=O)c3ccc(Br)cc3)o2)cc1OC gave a binding response (% of control) of 107%.
O=S(=O)(NN=C1CCCCCCC1)c1ccc(Br)cc1 showed a binding response (% of control) of 106%.
Work on CN1C=CC=C/C1=C1\SC(=S)N(Cc2ccccc2)C1=O yielded a binding response (% of control) of 100%.
CC(C)=NN1C(=O)c2ccccc2NC1(C)C showed a binding response (% of control) of 120%.
O=C(/C=C/c1ccco1)Nc1cccc(-c2nc3ccccc3[nH]2)c1 gave a binding response (% of control) of 98.3%.
In the case of COc1ccc(-n2c(SCC(=O)OC(C)C)nnc2-c2ccccn2)cc1, the binding response (% of control) was 242% [activator] (active).
COc1cc(C2/C(=C(\O)c3ccc4c(c3)CC(C)O4)C(=O)C(=O)N2Cc2ccco2)ccc1O (stereo unspecified) was tested, and the binding response (% of control) was -10.7% (active).
In the case of Fc1cc(F)c2nc(Nc3nc4c(F)cccc4s3)sc2c1, the binding response (% of control) was 192% [activator] (active).
In the case of NC(=O)CSc1c[nH]c2ccccc12, the binding response (% of control) was 19.6% (active).
For CCN1CCN(C(=O)/C=C\C(=O)O)CC1, the binding response (% of control) was 101%.
In the case of COc1ccc(-c2nn(-c3ccccc3)cc2C(=O)Nc2nc(CC(C)=O)ns2)cc1, the binding response (% of control) was 95.8%.
With CC(=O)N1N=C(c2ccncc2)OC1(Cc1ccccc1)Cc1ccccc1 the binding response (% of control) was 96.5%.
With O=C(Cn1cnc2cc([N+](=O)[O-])ccc2c1=O)NC(=O)NCc1ccccc1 the binding response (% of control) was 112%.
CC(=O)N(CN1C(=O)C2C3C=CC(C3)C2C1=O)c1cccc(Cl)c1 (stereo unspecified) showed a binding response (% of control) of 104%.
In the case of CCCn1c(C)cc(C(=O)COC(=O)c2c(C)nn(-c3ccccc3)c2C)c1C, the binding response (% of control) was -33.9% (active).
Work on N/C(=N\OC(=O)CCc1ccccc1)c1cccnc1 yielded a binding response (% of control) of 105%.
Work on COc1ccc(-c2nn(-c3ccccc3)cc2/C=N/Nc2ccccn2)cc1OC yielded a binding response (% of control) of 112%.
In the case of CCC(C)NC(=O)C1c2ccccc2Oc2ccccc21 (stereo unspecified), the binding response (% of control) was 103%.
In the case of CCOc1cc(CNCc2ccccn2)ccc1OCC(=O)NC(C)(C)C, the binding response (% of control) was 103%.
In the case of CCCC1C(c2ccccc2)C(C#N)(C#N)C2(C#N)CC1(N)NC2=O (stereo unspecified), the binding response (% of control) was 178% [activator] (active).
For COC(=O)C(C(=O)Nc1cccc(C)n1)C1CCCCCC1 (stereo unspecified), the binding response (% of control) was 103%.
Work on Cc1cc(C)cc(C(=O)N2CCN=C2SCc2ccc([N+](=O)[O-])cc2)c1 yielded a binding response (% of control) of 96.2%.
CC(=O)NCCn1c(SCC(=O)Nc2ccc(C)cc2)nc2ccccc2c1=O was tested, and the binding response (% of control) was 197%.
With CSc1sc(C(=O)NNC(=O)c2ccc(Cl)cc2)c2c1C=CCC2 the binding response (% of control) was 92.2%.
For C/C(=N\NS(=O)(=O)c1ccc(Br)cc1)c1cccs1, the binding response (% of control) was -881% (active).
CC(=O)N1CC[n+]2c(-c3ccc([N+](=O)[O-])cc3)csc21 was tested, and the binding response (% of control) was 12.8% (active).
Compound O=C(Nc1nc2c(F)cc(F)cc2s1)C1COc2ccccc2O1 (stereo unspecified) has a binding response (% of control) of 99.5%.
O=C(Nc1ccc2cn[nH]c2c1)c1ccc(S(=O)(=O)N2CCOCC2)cc1 showed a binding response (% of control) of 92.3%.
In the case of O=C(NNC(=S)NC1CCCCC1)c1ccccc1Cl, the binding response (% of control) was 99.1%.
CCC(=O)Nc1c(S(=O)(=O)c2ccccc2)c2nc3ccccc3nc2n1Cc1ccccc1 was tested, and the binding response (% of control) was 13.9% (active).
In the case of CCN1CCN(C(=O)CCN2C(=O)c3ccccc3C2=O)CC1, the binding response (% of control) was 93.9%.
For COc1ccc(CC(=O)n2nc(-c3cccnc3)nc2N)cc1, the binding response (% of control) was 93.8%.
N#Cc1c(N2CCCCC2)nc(N)c2c(N)nc(SCC(=O)O)cc12 gave a binding response (% of control) of 114%.
CN1CCN(C(=O)C2C3C=CC(C3)C2C(=O)O)CC1 (stereo unspecified) showed a binding response (% of control) of 102%.
Work on N#Cc1ccc(CSc2nnc3ccccn23)cc1 yielded a binding response (% of control) of 101%.
CCOC(=O)C1=C(C)NC(=O)N(C(C)=O)C1c1ccc(Cl)cc1 (stereo unspecified) was tested, and the binding response (% of control) was 109%.
For Cc1cc(C(=O)N/N=C/c2cc([N+](=O)[O-])cc(C)c2O)n[nH]1, the binding response (% of control) was 78.3%.
O=S(=O)(c1ccccc1)N(CC(O)CN1CCCCC1)c1ccccc1 (stereo unspecified) showed a binding response (% of control) of 96.4%.
For NCCCCCC(=O)N/N=C/c1ccc2nccnc2c1, the binding response (% of control) was 105%.
Compound CC(C)(CNC(=O)c1ccc(Cl)c(S(=O)(=O)N2CCc3ccccc3C2)c1)N1CCOCC1 has a binding response (% of control) of 96.9%.
Cn1c(CCCOc2ccc(Cl)cc2Cl)n[nH]c1=S gave a binding response (% of control) of 101%.
Compound COC(=O)[C@H]1Cc2cnoc2C[C@]1(C)C(=O)O has a binding response (% of control) of 104%.
With CCN(CC)CCn1c(N)c(S(=O)(=O)c2ccccc2)c2nc3ccccc3nc21 the binding response (% of control) was 104%.
CCc1cccc(C)c1NC(=S)N(CCCN1CCN(C)CC1)Cc1cccs1 was tested, and the binding response (% of control) was 105%.
Nc1c(N(CCO)C(=O)C2CCCCC2)c(=O)[nH]c(=O)n1Cc1ccccc1 showed a binding response (% of control) of 86.5%.
For COc1ccc(Br)cc1/C=N/Nc1ccc(Cl)c(C(=O)O)c1, the binding response (% of control) was 103%.
For CCN(CC(=O)Nc1ccc(Cl)c(S(=O)(=O)N(C)C)c1)Cc1nc2ccccc2c(=O)[nH]1, the binding response (% of control) was 107%.
Work on COc1cccc(OC)c1OCCN1CCN(C(=O)c2ccco2)CC1 yielded a binding response (% of control) of 101%.
Nc1ccc(C(=O)OCC(=O)NC2CCCc3ccccc32)cc1[N+](=O)[O-] (stereo unspecified) was tested, and the binding response (% of control) was 98.8%.
